Here are results for four compounds from PubChem BioAssay (EPA / NIEHS).

Inconclusive results are not listed. Calls of active or inactive are those of the source. The calls were made as follows: active = hit-call score of the fitted dose curve at least 0.9, where 1 is the maximum; inconclusive = response in the unintended direction; inactive = score below 0.9.

Chain of human AKT serine/threonine Kinase 2 (AKT2), AKT2 (gene 208) (P31751 whole entry, looked up): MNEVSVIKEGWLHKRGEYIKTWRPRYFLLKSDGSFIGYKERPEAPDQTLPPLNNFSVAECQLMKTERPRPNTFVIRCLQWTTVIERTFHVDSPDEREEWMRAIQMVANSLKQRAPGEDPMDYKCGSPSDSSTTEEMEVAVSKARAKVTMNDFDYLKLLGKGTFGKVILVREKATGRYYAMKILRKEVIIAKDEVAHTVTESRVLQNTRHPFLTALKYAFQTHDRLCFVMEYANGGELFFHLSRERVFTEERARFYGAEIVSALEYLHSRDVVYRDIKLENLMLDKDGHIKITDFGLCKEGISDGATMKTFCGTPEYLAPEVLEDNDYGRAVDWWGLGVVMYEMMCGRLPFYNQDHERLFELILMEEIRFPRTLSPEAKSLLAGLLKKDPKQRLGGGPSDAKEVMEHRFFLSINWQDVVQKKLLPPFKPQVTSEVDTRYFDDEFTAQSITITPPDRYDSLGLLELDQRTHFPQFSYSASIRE

For the assay, the target named is human AKT serine/threonine Kinase 2 (AKT2), AKT2 (gene 208) (UniProt P31751). Nature of the assay: NVS_ENZ_hAKT2: NovaScreen (NVS) Enzymatic Assay for human AKT serine/threonine Kinase 2 (AKT2) (AID 2283141). The essentials:
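Cell-free fluorescence/electrophoretic mobility shift readout of recombinant human AKT2 activity, 1 h after chemical dosing. Duplicate primary screen at 25 uM, then singleton concentration-response up to 50 uM; loss of signal versus DMSO baseline.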
`O=c1n(Cl)c(=O)n(Cl)c(=O)n1Cl`: the result was inactive.
For the compound `CCCC(=NOCC)C1=C(O)CC(CC(C)SCC)CC1=O` (centres undefined), the call was inactive.
`CS(=O)(=O)c1cc(C(F)(F)F)ccc1C(=O)c1cnoc1C1CC1`: the compound was classed as inactive.
The value for `Nc1c(Cl)c(Cl)nc(C(=O)O)c1Cl` was “inactive”.
